Screening results: PubChem BioAssay, National Center for Advancing Translational Sciences (NCATS)
KB-V1 cytotox: KB-V1 MDR subline cytotoxicity; 400,000 compounds, 3.4% hits; Potency, µM (doses to about 46.1 µM), usual class: cytotoxic; AID 1347076; KB-V1 MDR cells viability, CellTiter-Glo, 72 h; further: on the % scale 0 is the no-effect control and ±100 the full control effect; nearly all actives have a fitted effect of over 60% in size
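KB-V1 MDR subline cells in DMEM (phenol-red free, 10% FBS) exposed to compounds in qHTS concentration series for 72 h at 37 degrees C. Viability read by CellTiter-Glo luminescence; concentration-effect curves fitted after normalization and correction.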
SW480 rerep: inducers of DNA re-replication in SW480 colon cancer cells; SW480 DNA re-replication, Hoechst DNA content imaging, 48 h; Potency, µM (doses to about 46.1 µM), without a hit: at the top dose re-replication activation, actives largely listed as activators; 340,000 compounds, 1.8% hits; further: % of control where 0% means no effect; nearly all actives have a fitted effect of over 55% in size
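DNA re-replication was detected as more nuclei of elevated Hoechst intensity after 48 hr exposure to compound (23 nL pinned per well of 250 cells).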
KB-3-1 cytotox: kills parental KB-3-1 adenocarcinoma cells. KB-3-1 viability, CellTiter-Glo ATP luminescence, 72 h. Potency, µM (top dose mostly 46.1 µM), hits mostly cytotoxic. 400,000 compounds, 1.4% hits; further: on the % scale 0 is the no-effect control and ±100 the full control effect; nearly all actives have a fitted effect of over 60% in size
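Cytotoxicity in the drug-sensitive parental line KB-3-1 was scored as loss of CellTiter-Glo luminescence following 72 h incubation with compound. Values come from curve fitting of normalized concentration-response data.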
MCF10A rerep: inducers of DNA re-replication in MCF 10A breast cells | 350,000 compounds, 2.9% hits | MCF 10A DNA re-replication, Hoechst nuclear intensity, 48 h | AID 624296 | Potency, µM (doses to about 46.1 µM), for inactives: top-dose activity, positive = re-replication, usual class: activators; further: % of control where 0% means no effect; nearly all actives have a fitted effect of over 50% in size
HT1080NT lethal: kills 2HG-producing HT-1080-NT fibrosarcoma cells. HT-1080-NT fibrosarcoma viability, CellTiter-Glo ATP luminescence, 48 h. Potency, µM (doses to about 46.1 µM), without a hit: top-dose activity, negative = less viability, actives largely listed as cytotoxic. 360,000 compounds, 1.6% hits. AID 686970;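 further: NT is the 2HG producing partner of a matched IDH1 knockdown line; 0% = DMSO-treated cells and -100% = media-only wells without cells; nearly all actives have a fitted effect of over 55% in size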
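HT-1080-NT; 750 cells/well; 5% FBS RPMI; 48 h compound, 37 degrees C; CellTiter-Glo luminescence; curve fitting and curve-class assignment.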
HT1080 IDH1KD tx: kills HT-1080 cells with IDH1 knockdown; HT-1080 IDH1 knockdown viability, ATP luminescence, 48 h; Potency, µM (titrated, usually from 46.1 µM), inactives show at the top dose activity, negative = toxicity, hits mostly cytotoxic; 360,000 compounds, 2% hits; AID 686971;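 further: 0% = DMSO wells and -100% = cell-free medium wells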
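Assay cells: HT-1080 with IDH1 knockdown, 750 per well, RPMI/5% FBS. Exposure: 48 h at 37 °C following 2 h pre-incubation. Read: CellTiter-Glo luminescence; fitted concentration-response, curve class assigned.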
* marks the source's active call; other numbers are inactive results; i = inactive; ? = inconclusive; / = not tested or not shown; [ ] = dose if it differs, or a comment. The list is not random: actives were taken first. Their share in the collection is about 8%. The call rests on the fitted dose curve; in most records, active means well fitted curve in the direction sought with a large enough effect; inconclusive means small, poorly fitted or top-dose-only effect, or another doubt; inactive means no such curve, though single readings can be large; an effect the other way counts as inactive or inconclusive. Potency means the concentration at half of the fitted maximal effect.

SMILES	KB-V1 cytotox	SW480 rerep	KB-3-1 cytotox	MCF10A rerep	HT1080NT lethal	HT1080 IDH1KD tx
O=C(Nc1ccccc1)N1CCN(C(=O)c2nsc3ccccc23)CC1	i	/	i	/	/	/
CCOC(=O)c1sc2ccc(S(=O)(=O)N3CCCCC3)cc2c1N	?	26µM*	23µM*	?	?	?
Cc1ccc(C(=O)N2CCN(c3cccc(Cl)c3)CC2)cc1C	?	12µM*	?	18µM*	?	?
COc1ccc(CCNC(=O)CCS(=O)(=O)c2cc(Br)cc3c2N(C(C)=O)CC3)cc1OC	i	/	i	/	/	/
COc1ccc(C(=O)c2sc(Nc3cccc(OC)c3)c(C(=O)Nc3cccc(C)c3C)c2N)cc1	?	?	?	1.5µM*	?	?
NC1=NC2(CCCCC2)N=C(Nc2ccc(F)cc2F)N1	i	-7%	i	9%	4%	6%
N#C/C(=N\Nc1ccc(Cl)cc1)C(=O)c1ccccc1	i	10%	?	23µM*	2.6µM*	?
CCCCCOc1ccc(/C=C/C(=O)Nc2sc3c(c2C(=O)OCC)CCC3)cc1OC	i	/	i	/	/	/
CC(=O)N1CCN(C(=O)/C(C#N)=C/c2ccc3c(c2)OCO3)CC1	i	-3%	i	11%	12%	-1%
O=C1c2cccc(OCC(=O)N3CCCc4ccccc43)c2CCN1Cc1ccccc1	i	-7%	i	0%	1%	-2%
COc1cccc2c1C(=O)c1c(O)c3c(c(O)c1C2=O)C[C@@](O)(C(=O)CO)C[C@@H]3O[C@H]1C[C@H](N)[C@H](OC2CCCCO2)[C@H](C)O1 (some centres undefined)	?	-7%	?	-18%	/	/
COc1ccc(C)c2sc(N(CCN(C)C)C(=O)/C=C/c3cccs3)nc12	?	6%	?	4%	21µM*	?
c1ccc(-c2nc(NCc3ccco3)c3ccccc3n2)nc1	?	5.8µM*	5.8µM*	?	-23%	?
CCNC(=O)c1c(C)oc2ncn(C)c(=O)c12	i	/	i	/	/	/
Cc1ccc(O)c(/C=N/NC(=O)Cc2ccc(Cl)cc2)c1	i	5%	i	0%	?	13µM*
CCc1nnc(NC(=O)c2cc(=O)c3cc(C)c(C)cc3o2)s1	?	/	i	/	/	/
COc1ccc(-c2cc(C(F)(F)F)n3nc(C(=O)Nc4sc5c(c4C(=O)OC(C)C)CCC(C)C5)cc3n2)cc1 (centres undefined)	i	/	i	/	/	/
CCN(CC)CCCNc1ccc2ncn3c4ccc(O)cc4c(=O)c1c23	?	7.3µM*	23µM*	?	-24%	?
CCCCn1c(/C=N/Nc2nc3ccccc3[nH]2)nc2ccccc21	i	8.2µM*	?	?	?	15µM*
O=C1NC(Cc2ccccc2)c2nc3ccccc3c(=O)n2-c2cc3ccccc3cc21 (centres undefined)	?	/	13µM*	/	?	9.2µM*
CC(C)(C)C(=O)C(Oc1ccc(Cl)cc1)n1ccnc1 (centres undefined)	/	10%	/	8%	/	/
O=C1CC(c2nc3ccccc3n2CCC2CCCCC2)CN1c1ccccc1Cl (centres undefined)	?	/	i	/	/	/
N#Cc1c(-c2ccccc2)cc(-c2ccc(O)cc2)nc1N	i	?	i	23µM*	-6%	-2%
CC(CCc1ccc(O)cc1)NCCC(c1ccccc1)c1ccccc1 (centres undefined)	?	?	?	8%	21µM*	21µM*
COc1ccc(NCc2cc3ccc(OC)cc3n(CC(=O)Nc3cccc(OC)c3)c2=O)cc1	i	/	i	/	/	/
SMILES	KB-V1 cytotox	SW480 rerep	KB-3-1 cytotox	MCF10A rerep	HT1080NT lethal	HT1080 IDH1KD tx
O=S(=O)(c1ccc(Cl)cc1Br)N1CCCCC1	18µM*	0%	?	0%	0%	-29%
O=C(N/N=C/C1CC=CCC1)c1cc2ccccc2cc1O (centres undefined)	i	-4%	i	?	?	18µM*
CC(=O)NCc1ccc(C(=O)CCl)cc1	i	?	i	?	-5%	?
CN(C)S(=O)(=O)c1cccc(C(=O)Nc2cc(Cl)cc(Cl)c2)c1	?	11%	i	?	?	?
CN(C)c1cccc(N2CCN(c3nn4c(=O)c5ccccc5nc4s3)CC2)c1	i	/	i	/	/	/
COc1ccc(C(=O)O/N=C(\N)c2ccccn2)cc1	i	4%	?	-7%	13µM*	16µM*
CCCCc1nc2n[nH]c(N)c2c2c1CCC2	0.65µM*	4%	?	1%	-12%	-8%
O=C(NC1CCCCC1)c1ccc([N+](=O)[O-])o1	?	?	?	16µM*	?	?
CCc1ccc(NC(=O)Cn2c(=O)n(CCCC(=O)NCCc3ccc(OC)c(OC)c3)c(=O)c3ccccc32)cc1	i	/	i	/	/	/
COc1ccc(C(=O)/C(C#N)=N/Nc2ccccc2[N+](=O)[O-])cc1	i	5.8µM*	?	1.8µM*	2.6µM*	2.3µM*
O=C(/C=C/c1cccc([N+](=O)[O-])c1)Nc1ccc(NC(=O)c2cccs2)cc1	i	-2%	i	-8%	6%	7%
CCn1c(CN2CCC(C)CC2)nc2cc(S(=O)(=O)N3CCCCC3)ccc21	?	/	i	/	1%	0%
Cc1cccc(C)c1NC(=O)CC12CCCN1CCC2	/	-1%	/	7%	/	/
O=[N+]([O-])c1cc(S(=O)(=O)N2CCCCCC2)ccc1Cl	i	22%	i	16µM*	23µM*	?
Cc1cc(NC(=O)CC2CCCC2)n(-c2nc3ccccc3[nH]2)n1	18µM*	-2%	?	?	?	18µM*
COc1ccc(-n2c(C)nn(C)c2=O)cc1	i	10%	i	-1%	2%	17%
Cc1cc2nc(CO)[nH]c2cc1C	i	-10%	i	4%	-1%	0%
CCc1c(C)sc2c1CCN(C(=O)Nc1ccccc1Cl)C2c1ccc(OC)cc1 (centres undefined)	i	/	i	/	/	/
CCSC1=N/C(=C\c2ccccc2)C(=O)N1c1ccc(OC)cc1	i	18µM*	i	15µM*	26%	11%
O=C(NN=C1C2CC3CC(C2)CC1C3)c1ccccc1O	i	21µM*	i	18%	-24%	-22%
